Format in all cases: functional
Test [1] concerns the target Solute carrier family 2, facilitated glucose transporter member 1 (Homo sapiens) (UniProt P11166). Description: ST_JUDE_LEISH: Cytotoxicity at 2uM final concentration against transgenic Leishmania Mexicana promastigotes LmGLUT1 that are glucose transport deficient and complemented with the human glucose transporter GLUT1. Activity is measured by DNA content using SYBR green in vitro.

For test [2], the target named is Hexose transporter 1 (Plasmodium falciparum) (UniProt O97467). Put plainly: ST_JUDE_LEISH: Cytotoxicity at 2uM final concentration against transgenic Leishmania Mexicana promastigotes LmPfHT that are glucose transport deficient and complemented with the Plasmodium falciparum hexose transporter. Activity is measured by DNA content using SYBR green in vitro.
In test [3] the target is Glucose transporter (Leishmania mexicana) (UniProt O61059). Description: ST_JUDE_LEISH: Cytotoxicity at 2uM final concentration against transgenic Leishmania Mexicana promastigotes LmGT2 that are glucose transport deficient and complemented with the L. Mexicana glucose transporter 2. Activity is measured by DNA content using SYBR green in vitro.

Usually inhibition stands for the change of the read-out against control, counted positive when it falls.

Chain of Solute carrier family 2, facilitated glucose transporter member 1 (Homo sapiens) (P11166 whole entry): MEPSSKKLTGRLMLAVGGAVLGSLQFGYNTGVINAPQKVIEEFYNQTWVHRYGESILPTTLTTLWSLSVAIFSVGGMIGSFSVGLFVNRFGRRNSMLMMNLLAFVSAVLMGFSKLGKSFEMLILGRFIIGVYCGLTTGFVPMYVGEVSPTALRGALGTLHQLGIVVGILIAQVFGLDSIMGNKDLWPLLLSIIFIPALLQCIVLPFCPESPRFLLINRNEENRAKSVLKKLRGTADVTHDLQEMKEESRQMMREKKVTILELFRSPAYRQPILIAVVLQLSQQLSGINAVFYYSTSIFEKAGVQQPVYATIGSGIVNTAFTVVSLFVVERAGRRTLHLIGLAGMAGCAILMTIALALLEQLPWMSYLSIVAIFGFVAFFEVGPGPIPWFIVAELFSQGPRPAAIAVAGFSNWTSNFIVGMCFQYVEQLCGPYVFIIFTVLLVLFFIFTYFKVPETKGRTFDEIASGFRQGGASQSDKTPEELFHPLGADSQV

As for `CCCN1CCN(CCCNc2c3ccccc3nc3ccccc23)CC1`, the inhibition was 73.1% in test [1], 78.2% in test [2] and 65.1% in test [3].

As to `O=C(c1ccccc1)N1CCC[C@](CCCN2CCN(c3ccccc3O)CC2)(c2ccc(Cl)c(Cl)c2)C1`, the inhibition in test [1] was 5.1%; in test [2], 4.13%; in test [3] it was 5.99%.

As for `CCNc1cc(CCCC(=O)OCC)nc(Nc2ccc(C)cc2)n1`, the inhibition in test [1] was determined as 10.3%; in test [2], 13%; in test [3], 10.3%.

Regarding `CCOCc1cnc(C)nc1NCC(=O)c1c(C)[nH]c2cc(C)ccc12`, the values for the inhibition in test [1], in test [2] and in test [3] were -0.21%, -0.79% and -0.44%, respectively.

With `O=C(OCc1ccccn1)c1nc2ccccc2[nH]1`, the inhibition in test [1] worked out at 0.81%; in test [2], 2.57%; in test [3] it was 0.92%.

With `CS(=O)(=O)c1ccc(CNCc2ccc(-c3ccc(-c4nc5cc(C(F)(F)F)ccc5[nH]4)s3)cc2)cc1`, the inhibition in test [1] was 12%; in test [2] it was 10.7%; in test [3], 9.87%.

`COc1ccc(C(=O)CC(=O)c2ccc(OC)cc2OC)c(OC)c1`: the inhibition in test [1] is 6.03%; in test [2] it was 4.03%; in test [3], 4.43%.

`CCOC(=O)c1c(NC(=O)c2ccccc2)sc2c(O)c(CN(CC)CC)ccc12`: the inhibition amounted to 12% in test [1], 5.42% in test [2] and 2.36% in test [3].

In the case of `Cc1c(CNCCCNc2nc3cscc3[nH]2)sc(C(F)F)c1Br`, the inhibition in test [1] amounted to 6.65%; in test [2] it was 4.46%; in test [3] it was 2.43%.

In the case of `COc1ccc(-c2ccc(NC(=O)c3ccc(C#N)cc3)cc2)cc1CN(C)CCN(C)C`, the inhibition in test [1] amounted to 6.36%; in test [2], 4.84%; in test [3], 1.19%.

Regarding `CN(c1ccc2c(c1)nc(NCc1ccccc1)n2C)c1ccnc(Nc2ccc(CS(C)(=O)=O)cc2)n1`, the inhibition in test [1] was determined as 4.69%; in test [2], 1.86%; in test [3], 3.22%.

With `O=C(c1ccc([N+](=O)[O-])o1)N1CCC(c2cn(Cc3cccc(F)c3)c3ccccc23)CC1`, the inhibition is 50.1% in test [1], 50.9% in test [2] and 10.2% in test [3].

For the molecule `CSc1cccc(NC(=O)c2cc3ccccc3oc2=O)c1`, the figures for the inhibition in test [1], in test [2] and in test [3] were 0.58%, 0.06% and -3.2%, respectively.

Regarding `COc1cc(-c2ccc(-c3cnc(N)nc3OC)[nH]2)cc(OC)c1OC`, the inhibition in test [1] is 5.61%; in test [2], 5.42%; in test [3], 2.7%.

As to `O=C(N[C@H]1CCN(Cc2ccc(OC3CCN(Cc4ccccc4)CC3)c(Br)c2)C1)c1ccc(Cl)c(Cl)c1`, the values for the inhibition in test [1], in test [2] and in test [3] were -0.92%, 2.97% and 0.77%, respectively.

Turning to `Cc1ccc2c(Cl)c(C(=O)N3CCCc4ccccc43)sc2c1`, the results for the inhibition in test [1], in test [2] and in test [3] were 5.28%, 3.86% and 3.16%, respectively.

For `c1cc2[nH]c(CCCCc3nc4cc(C5=N[C@H]6CCCC[C@H]6N5)ccc4[nH]3)nc2cc1C1=N[C@H]2CCCC[C@H]2N1`, the figures for the inhibition in test [1], in test [2] and in test [3] were 10.1%, 9.08% and 8.87%, respectively.

In the case of `Oc1ccc(CC2CCCN(c3nc(NCCCOc4ccccc4-c4ccccc4)nc(N4CCNCC4)n3)C2)cc1` (stereo unspecified), the inhibition in test [1] is -0.74%; in test [2], -1.72%; in test [3], -1.02%.

For the molecule `CCCC(CNC(=O)c1cc2c(Cl)cc(Cl)cc2[nH]1)CNc1cc(=O)c2ccccc2[nH]1` (stereo unspecified), the inhibition in test [1] was determined as 1.99%; in test [2], 2.64%; in test [3] it was 2.5%.

For `CCOC(=O)c1ccc(NC(=O)Nc2ccc(-c3ccc(-c4nc5cccc(C)c5[nH]4)s3)cc2)cc1`, the inhibition in test [1] came out at 1.67%; in test [2] it was 0.41%; in test [3], 0.88%.

Turning to `c1ccc(CN2CCC(Nc3ccc(-c4c[nH]nc4-c4ccccn4)nc3)CC2)cc1`, the results for the inhibition in test [1], in test [2] and in test [3] were 4.32%, 4.84% and 4.12%, respectively.

On to `COC(=O)[C@@H](NC(=O)[C@H](Cc1ccc(OC)c(OC)c1)Nc1ccc(C#N)c2ccccc12)c1ccc(O)cc1`, for which the inhibition in test [1] turned out to be 10.1%; in test [2], 16.6%; in test [3] it was 6.41%.

For the molecule `Cc1nc(N)nc(N)c1OCCCCCCOc1ccccc1`, the figures for the inhibition in test [1], in test [2] and in test [3] were 2.38%, 4.83% and -0.89%, respectively.

In the case of `c1ccc2c(CNc3nc(NCC4CCCCC4)nc4[nH]cnc34)cccc2c1`, the inhibition in test [1] came out at 4.27%; in test [2], 5.29%; in test [3], 2.36%.

For `Oc1cc2c(cc1CN1CCN(Cc3cccs3)CC1)CCC2`, the inhibition in test [1] is 0.97%; in test [2], -0.33%; in test [3], 2.76%.

In the case of `CC(C)Cn1cc(C2CCN(CCN3CCC(CNC(=O)c4ccc(-c5ccc(C(F)(F)F)cc5)cc4)CC3)CC2)c2ccccc21`, the inhibition stood at 2.78% in test [1], 3.07% in test [2] and 2.25% in test [3].

In the case of `FC(F)(F)c1cccc(Nc2nc(-n3ccnc3)nc(-n3ccnc3)n2)c1`, the inhibition in test [1] is 1.93%; in test [2] it was 0.62%; in test [3], 1.05%.

On to `O=C(Nc1cccc(-c2ccc(-c3nc4ccccc4[nH]3)s2)c1)c1ccncc1`, for which the inhibition in test [1] stood at 1.95%; in test [2], 9.91%; in test [3], 3.84%.

For `Cc1cc(N2C(N)=NC(N)=NC2(C)C)ccc1Cl`, the inhibition was 0.08% in test [1], -0.81% in test [2] and -0.97% in test [3].

`O=C1OC2(CN1CC1CCN(Cc3ccc(O)cc3Cl)C1)c1ccccc1-c1ccccc12` (stereo unspecified): the values for the inhibition in test [1], in test [2] and in test [3] were 0.5%, -2.55% and 2.67%, respectively.

Turning to `Oc1cc(Nc2ccnc3ccc(I)cc23)c(F)cc1Cl`, the values for the inhibition in test [1], in test [2] and in test [3] were 0.49%, 1.05% and -1.45%, respectively.

`Cc1[nH]c2ccccc2c(=O)c1Br`: the values for the inhibition in test [1], in test [2] and in test [3] were 5.04%, 5.06% and -5.87%, respectively.

As for `O=C(Cc1c[nH]cn1)Nc1cccc(-c2cccc(-c3nc4cc(F)ccc4[nH]3)c2)c1`, the inhibition is -1.27% in test [1], -0.43% in test [2] and -2.58% in test [3].

Regarding `Cc1c(CNCCCNc2cc(=O)c3ccccc3[nH]2)sc(-c2ccco2)c1Br`, the values for the inhibition in test [1], in test [2] and in test [3] were 14.4%, 13.6% and 13.9%, respectively.

Regarding `CCCC(=O)NC(c1ccc(C)cc1)c1ccc2cccnc2c1O` (stereo unspecified), the values for the inhibition in test [1], in test [2] and in test [3] were 3.47%, 4.55% and -1.36%, respectively.

`CCOc1cc(C(=O)NCc2cc(Cl)cc(Cl)c2)ccc1-c1nc2cc(Cl)ccc2[nH]1`: the results for the inhibition in test [1], in test [2] and in test [3] were 1.6%, 2.18% and 1.11%, respectively.

In the case of `COc1ccc(C(=O)NCC(C)(C)c2nc(-c3ccc(Cl)c(O)c3)c(-c3ccncc3)[nH]2)cc1OCCN(C(C)C)C(C)C`, the inhibition in test [1] is -1.11%; in test [2], -0.86%; in test [3] it was -1.98%.

For the origin of these results see ChEMBL document CHEMBL3433997, “St. Jude Leishmania screening dataset” (2016).
